Bioassay records deposited in PubChem BioAssay by several laboratories.
An excerpt weighted towards active compounds, which were near 3.4% of everything screened.
ADAM17 inh: ADAM17 inhibitors, primary screen, biochemical, QFRET. Disintegrin and metalloproteinase domain-containing protein 17 (Homo sapiens), P78536. recombinant ADAM17, EDANS/DABCYL FRET peptide cleavage. inhibition, % at 6.95 µM. actives 0.83% (n = 370,000);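 active means inhibition above the mean of compounds lying between control limits plus 3 SD, set per campaign, cut at about 8.5% in these data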;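 further: 0% = DMSO-only wells as the low control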
Target sequence (P78536 215-824 limits assumed): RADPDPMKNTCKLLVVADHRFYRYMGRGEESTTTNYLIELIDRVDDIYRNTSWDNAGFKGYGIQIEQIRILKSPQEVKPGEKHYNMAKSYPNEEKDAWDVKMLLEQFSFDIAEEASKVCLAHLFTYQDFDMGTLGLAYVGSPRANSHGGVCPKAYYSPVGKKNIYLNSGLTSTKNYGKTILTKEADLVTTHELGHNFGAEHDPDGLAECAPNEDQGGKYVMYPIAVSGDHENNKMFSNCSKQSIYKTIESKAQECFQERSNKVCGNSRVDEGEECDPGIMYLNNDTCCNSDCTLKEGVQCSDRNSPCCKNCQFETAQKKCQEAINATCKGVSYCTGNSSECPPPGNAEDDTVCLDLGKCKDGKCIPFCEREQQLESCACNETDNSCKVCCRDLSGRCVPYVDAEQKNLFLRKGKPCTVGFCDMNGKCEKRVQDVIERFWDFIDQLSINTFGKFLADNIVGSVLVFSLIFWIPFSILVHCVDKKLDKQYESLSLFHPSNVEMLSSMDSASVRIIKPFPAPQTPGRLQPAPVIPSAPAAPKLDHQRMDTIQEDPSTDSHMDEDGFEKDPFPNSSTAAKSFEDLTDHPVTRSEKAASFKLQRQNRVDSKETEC
KLK7 zymogen act: proKLK7 zymogen activators, primary screen, biochemical, fluorescence intensity | Kallikrein-7 (Homo sapiens), P49862 | purified proKLK7, EDANS-DABCYL substrate fluorescence; 100% is mature enzyme control, 0% vehicle | activation, % at 7 µM | actives 0.9% (n = 370,000) | AID 652039, 2013;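 active means activation above the mean of all tested compounds plus 3 SD, computed per campaign excluding outliers beyond control limits, cut at about 13% in these data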
NRP1-CendR mod: modulators of CendR peptide binding to NRP-1, primary screen, biochemical, fluorescence polarization, uHTS; FAM-RPARPAR peptide binding to NRP-1; inhibition, % at 25 µM; actives 0.85% (n = 360,000); AID 602438, 2012;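 active means inhibition or corrected inhibition above about 18%, plus a signal ratio from 0.5 to 1.5, limit read from the data, passing the limit was not always enough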
ADAM10 inh: human ADAM10 inhibitors, primary screen, biochemical, QFRET, HTS | Disintegrin and metalloproteinase domain-containing protein 10 (Homo sapiens), O14672 | recombinant ADAM10, EDANS/DABCYL FRET peptide cleavage, 3 h | inhibition, % at 7 µM | actives 0.62% (n = 370,000) | AID 720582, 2013;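 active means inhibition above a per-campaign cutoff equal to the mean of compounds falling between control-based bounds plus 3 SD, cut at about 20% in these data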;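 further: 0% = DMSO wells while the 100% control is not disclosed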
sPLA2-III inh: human group III sPLA2 inhibitors, primary screen, biochemical, QFRET, BODIPY PC-A2 liposome substrate. Group 3 secretory phospholipase A2 (Homo sapiens), Q9NZ20. QFRET BODIPY PC-A2 liposome hydrolysis, fluorescence. inhibition, % at 12.2 µM. actives 0.56% (n = 370,000);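 active means inhibition above mean plus 3 SD of compounds lying within the high and low control bounds, cut at about 19% in these data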;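 further: 0% = median of test compound wells and 100% = no enzyme DMSO wells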
Active calls of the source: *; i = inactive; x = not tested or not shown.

SMILES | ADAM17 inh | KLK7 zymogen act | NRP1-CendR mod | ADAM10 inh | sPLA2-III inh
CCn1c(SCC(=O)Nc2nc(-c3ccc(C)cc3)cs2)nnc1-c1ccccc1O | 15* | 0 | 6 | 4 | -43
COc1cccc(C(NC(C)=O)c2nc(-c3cccc(C(C)C)c3)cs2)c1 (stereo unspecified) | 4 | -1 | -10 | -1 | -8
COc1cc(/C=N/NC(=O)c2cc(O)cc(O)c2)ccc1OC(=O)c1ccccc1 | 2 | 0 | 13 | 10 | -17
CN(C)/N=C/c1ccc(Sc2ccc([N+](=O)[O-])cc2[N+](=O)[O-])o1 | 2 | 0 | 33* | 0 | 5
COC(=O)[C@H]1C[C@@]2(CC=C(C)C)c3ccccc3N(C(=O)OC(C)(C)C)[C@H]2N1C(=O)OC(C)(C)C | 1 | x | x | 12 | 2
COc1ccc(OCc2nc(N)nc(Nc3cccc(C)c3C)n2)cc1 | -1 | 0 | 26* | -2 | 7
CCOc1c(Br)cc(C(N)=O)cc1OC | 2 | 0 | 6 | -13 | 10
CC(C)c1ccc(NC(=O)CSc2nnc(-c3ccco3)n2C)cc1 | 2 | 0 | x | -1 | 1
S=C(Nc1ccc2nsnc2c1)N1CCCCCC1 | -18 | 1 | 45* | -52 | 1
O=C(O)CCNc1ccc(NCCC(=O)O)c2c1C(=O)c1ccccc1C2=O | -5 | 0 | 46* | 5 | 13
Cc1ccc(/C=C/C2=NN(C)C(=O)CC2)cc1 | 0 | 0 | 36* | -1 | -1
CSc1ccc(-c2cc3c(c4c2ccn4C)C2CCC3C2)cc1 (stereo unspecified) | -24 | -8 | 25* | -68 | 3
O=C(Nc1ccc(S(=O)(=O)NCC2CCCO2)cc1)c1ccc(Cl)cc1[N+](=O)[O-] (stereo unspecified) | 0 | 0 | -1 | 1 | -10
COc1ccc2c(c1)CCN(C(=O)CCl)C2C1C(=O)CCCC1=O (stereo unspecified) | -9 | 0 | -8 | -10 | 1
CC(C)N1CCC(N2CCN(CCCc3ccccc3)CC2CCO)CC1 (stereo unspecified) | -2 | 0 | -5 | -6 | 7
Cc1ccc(C(=O)CCS(=O)(=O)c2ccc(Cl)cc2)cc1 | 0 | 0 | 20* | 2 | 6
CN(CCO)c1ccc2c(c1)Oc1ccccc1CN(Cc1cn(Cc3ccc(F)cc3)nn1)S2(=O)=O | -3 | 1 | x | 5 | 4
Cc1ccc(-c2nc(C3CCCN(S(=O)(=O)c4ccc(C)c(C)c4)C3)no2)cc1 (stereo unspecified) | 0 | -1 | x | 7 | 9
Cc1[nH]n(C(N)=S)c(=O)c1N=Nc1ccc([N+](=O)[O-])cc1Cl | 0 | 0 | 39* | 11 | 9
CC(C)(C)N(Cc1cn(CC2CCCCC2)nn1)S(=O)(=O)c1ccc(F)cc1Br | 4 | 0 | x | 8 | -1
COc1ccc(NC(=S)NC2CC3CCC(C2)N3Cc2ccco2)cc1 (stereo unspecified) | -3 | 0 | 21* | 1 | 3
C#CCOCCOCCOCCNc1nc(N2CCN(C(=O)[C@H](CCCCN)n3cc(CN)nn3)CC2)nc(N2CCN(C(=O)[C@H](CCCCN)n3cc(CN)nn3)CC2)n1 | -2 | 0 | 32* | 5 | 10
CCOc1ccc(/C=C/C(=O)N(CC)CC(=O)Nc2c(F)cccc2F)cc1OC | -31 | 1 | 22* | -123 | 4
OCC[C@H]1C[C@H](O)[C@@H](O)[C@]2(CCCO2)O1 | 0 | 0 | 38* | -2 | -1
Cc1ccc(-c2cc(C(=O)NCCc3ccc(S(N)(=O)=O)cc3)c3ccccc3n2)cc1 | -44 | -2 | 3 | -177 | -13
SMILES | ADAM17 inh | KLK7 zymogen act | NRP1-CendR mod | ADAM10 inh | sPLA2-III inh
CCCSc1ccc(C(=O)Nc2ccc(Cl)cc2)cn1 | 2 | 0 | 28* | 3 | -1
COc1ccc(Nc2nc(N)nc(COc3ccc(OC)cc3)n2)cc1 | -1 | 0 | 0 | -3 | 3
Oc1ccc(Br)cc1-c1nc2cnccn2c1NC1CCCC1 | -106 | 49* | -28 | -362 | 2
NS(=O)(=O)c1cccnc1Nc1cccc(Cl)c1Cl | -4 | -1 | 24* | -5 | -9
Oc1c(N=NC(=S)Nc2ccccc2F)c2ccccc2n1Cc1ccccc1 | 5 | 0 | -7 | 9 | 0
COC(=O)[C@]12C[C@H](CC(=O)NCc3cccc(C(F)(F)F)c3)C(=O)N(Cc3ccc(Cl)cc3Cl)C1=C[C@H](C(C)C)O[C@@H]2C1CC1 | -2 | 0 | x | -3 | 3
CC(NS(=O)(=O)c1cn(C)c(=O)n(C)c1=O)c1ccccc1 (stereo unspecified) | -2 | 0 | 26* | -2 | -3
O=C1C2C(c3ccccc3)C=CC(c3ccccc3)C2C(=O)N1CCCO (stereo unspecified) | -1 | 0 | 22* | -7 | 1
CN(C1CCCCC1)S(=O)(=O)c1ccc(NC(=O)c2ccc(Br)o2)cc1 | 6 | 1 | -3 | 20* | -21
Cc1ccc(CN(C(=O)Cn2nnc3ccccc32)C(C(=O)NCc2ccco2)c2ccc(C)o2)cc1 (stereo unspecified) | -5 | 0 | 3 | -12 | -8
C[C@H]1CCC[C@@]2(O[C@@H](CCO)C[C@@H](O)[C@@H]2O)O1 | -5 | 0 | 25* | -8 | 4
CC1(c2nnc(-c3ccc(F)cc3)o2)CC(c2ccc(F)cc2)=NO1 (stereo unspecified) | -1 | 0 | 24* | -9 | 1
Cc1ccc(C(=O)NCCCc2ccccc2)c(C)c1 | 2 | 0 | 22* | -3 | -2
COc1ccc([C@H]2Cc3cc(O)cc(O)c3C(=O)O2)cc1O | 2 | 0 | -12 | -2 | -8
COC(C[C@H]1O[C@H]1[C@@H](O)[C@@H](C)OCc1ccccc1)OC | -3 | 0 | 20* | -2 | -1
CCn1c(SC(C)C(=O)Nc2nccs2)nnc1-c1ccncc1 (stereo unspecified) | -3 | -1 | 24* | 10 | 2
COC(=O)[C@@]12CCCCC3=C1N(CCC3)C(=O)[C@H]2CC(=O)N1CCN(C(=O)C2CC2)CC1 | 2 | 1 | x | -12 | 5
NNC(=O)c1[nH]c2ccc([N+](=O)[O-])cc2c1-c1ccccc1 | 4 | 1 | 24* | 9 | 1
COC(=O)c1c(NC(=O)CN2CCC3(O)CCCCC3C2c2cc(OC)ccc2OC)sc(C)c1C (stereo unspecified) | 6 | -3 | 27* | 2 | -13
Cc1cc(C)n(C2CC(=O)N(c3cc(Cl)cc(Cl)c3)C2=O)n1 (stereo unspecified) | 0 | 1 | 35* | 2 | -6
S=C(Nc1ccccc1)Nc1nc2ccccc2n1CCOc1ccc(Cl)cc1 | 2 | 0 | 6 | -3 | 5
Cc1occc1C(=O)Nc1cccc(Cl)c1Cl | 2 | 0 | 29* | -6 | 4
O=C(Nc1ccccc1-c1nnn(CC(=O)N2CCc3ccccc3C2)n1)C1CCC1 | -1 | 0 | 28* | 7 | 4
CSc1cccc(NC(=O)c2ccco2)c1 | -3 | -1 | 21* | -5 | 14
COc1ccc(CC(=O)NCc2ccc3c(c2)cc(C)n3C)cc1 | -2 | 0 | 2 | -3 | 5
Cn1cnc([N+](=O)[O-])c1NC(C)(C)C | -6 | 0 | 29* | -3 | 5
